Compounds without any hit were thinned out: in the full panel of roughly 79,000, 15% have a hit. Cut-off read from the data, not from the text of the source: active = growth inhibition above about 70%; inactive = the rest.
Experiments:
[1] = NCI Yeast Anticancer Drug Screen. Data for the rad50 strain (AID 155);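 note: 0% = growth of vehicle-only cultures of the same strain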; conditions: S. cerevisiae rad50 strain growth inhibition; at 50.0 µM; hits give high values
Procedure, shortened: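 DNA repair mutant yeast, compound exposure, growth read-out; inhibition is taken relative to vehicle.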

[2] = NCI Yeast Anticancer Drug Screen. Data for the mec2-1 strain (AID 157); conditions: S. cerevisiae mec2-1 strain, at 50.0 µM, hits give high values
Procedure, shortened: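 Readout is yeast growth inhibition, normalised to vehicle-treated controls, in the mec2-1 strain exposed to compound.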

[3] = NCI Yeast Anticancer Drug Screen. Data for the sgs1 mgt1 strain (AID 161);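 note: 0% = growth of cultures given vehicle only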; conditions: S. cerevisiae sgs1 mgt1 strain, at 50.0 µM, hits give high values
Procedure, shortened: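 Yeast cells carrying a defined DNA-repair defect were exposed to test compounds. Growth inhibition was measured relative to vehicle-treated controls.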

[4] = NCI Yeast Anticancer Drug Screen. Data for the cln2 rad14 strain (AID 165);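 note: 0% = growth equal to vehicle treated cultures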; conditions: S. cerevisiae cln2 rad14 strain, at 50.0 µM, hits give high values
Procedure, shortened: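 Relative to vehicle controls, growth inhibition of compound-treated cln2 rad14 yeast was recorded.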

[5] = NCI Yeast Anticancer Drug Screen. Data for the bub3 strain (AID 167); conditions: S. cerevisiae bub3 mutant strain, at 50.0 µM, hits give high values
Procedure, shortened: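 In this screen, a yeast mutant lacking normal mitotic checkpoint function is challenged with compound. Relative growth versus vehicle gives the inhibition value.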

[6] = NCI Yeast Anticancer Drug Screen. Data for the mlh1 rad18 strain (AID 175); conditions: S. cerevisiae mlh1 rad18 strain growth inhibition; at 50.0 µM; hits give high values
Procedure, shortened: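 Test agents were incubated with a yeast strain of defined genotype (DNA damage repair defect). Inhibition of growth was derived by comparison with vehicle-exposed cultures.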

Measured: growth inhibition

CN1C2CCC1C(O)C(c1ccccc1)C2 (stereo unspecified)
inactive: [1] 6.15% | [2] 9.25% | [3] -0.05% | [4] -11.8% | [5] 0.45% | [6] -0.6%

CC(C)CC(C)OC(=O)Cc1ccccc1 (stereo unspecified)
inactive: [1] 39% | [2] 14.5% | [3] 31.1% | [4] -6.9% | [5] 7.8% | [6] 31.2%

CC(=O)c1c(O)c(C)c(O)c(Cc2c(O)c3c(c(C(=O)/C=C/c4ccccc4)c2O)OC(C)(C)C=C3)c1O
inactive: [1] 23.9% | [2] 29.8% | [3] 49.1% | [4] 17.7% | [5] 39.8% | [6] 14.5%

O=NN1CCCCC1
inactive: [1] -18.2% | [2] 7.1% | [3] 28.4% | [4] -15.1% | [5] 0.15% | [6] 18.9%

NC(=O)Oc1ccccc1
inactive: [1] -4.5% | [2] -26.4% | [3] 5.4% | [4] 12.1% | [5] -10% | [6] -3.6%

CCOP(=O)(O)CP(=O)(O)OCC.CCOP(=O)(O)CP(=O)(O)OCC.[Cr]
inactive: [1] -61.8% | [2] -11.4% | [3] -32.2% | [4] -40.5% | [5] 2.7% | [6] -27.2%

Nc1ccc([N+](=O)[O-])cc1
inactive: [1] -11.2% | [2] 2.8% | [3] -14.9% | [4] -6.55% | [5] -14.7% | [6] -1%

N#CCCc1ccccc1
inactive: [1] -2.25% | [2] -7.95% | [3] -1.95% | [4] -12.8% | [5] -1.1% | [6] 0.65%

CCOC(=O)C1C2(C(C)=O)C=Nc3c(C#N)cnn3C12C(=O)OCC (stereo unspecified)
inactive: [1] 0.9% | [2] -3.35% | [3] 4.85% | [4] 28.4% | [5] 4.2% | [6] -7.95%

Oc1ccccc1I
inactive: [1] 11.9% | [2] 4.85% | [3] -57% | [4] -8.7% | [5] -42.9% | [6] -14.2%

C/C(=N\O)C(CN1CCCCC1)C(c1ccccc1)c1c(O)c2ccccc2oc1=O (stereo unspecified)
inactive: [1] 17.9% | [2] 2.05% | [3] 24.6% | [4] 28.6% | [5] 21.4% | [6] 26.9%

[Se]=P(c1ccccc1)(N1CC1)N1CC1
inactive: [1] 33.2% | [2] 10.2% | [3] 11.8% | [4] 3.55% | [5] -1.3% | [6] 6.85%

CCC(=O)C(CC(C)[N+](C)(C)C)(c1ccccc1)c1ccccc1 (stereo unspecified)
inactive: [1] -3.05% | [2] -4.95% | [3] -4.6% | [4] 3.35% | [5] -18.5% | [6] 6.5%

NC(N)=NN(N=O)C1CCCCC1
inactive: [1] 4.35% | [2] 5.05% | [3] -7.85% | [4] -34.8% | [5] -10.5% | [6] 5.8%

O=S(=O)(C(Cl)Cl)C(Cl)(Cl)S(=O)(=O)C(Cl)Cl
inactive: [1] -11.4% | [2] -53% | [3] 5.8% | [4] -40.2% | [5] 5.1% | [6] 13.1%

CC(=O)OC1CC2(O)C(CCC3(C)C(c4ccc(=O)oc4)CCC32O)C2(C)CCC(O)C=C12 (stereo unspecified)
inactive: [1] 7.25% | [2] -11.4% | [3] -1.75% | [4] -1.75% | [5] -3.4% | [6] 14.8%

CC(C)(C)C1COP(=O)(C(C)(C)C)OC1 (stereo unspecified)
inactive: [1] -12.6% | [2] 6.1% | [3] -1.15% | [4] -38.6% | [5] 10.6% | [6] 16.2%

O=C1CCCCC1CN1CCCCC1 (stereo unspecified)
inactive: [1] 4.8% | [2] -3.2% | [3] -2.45% | [4] -3.25% | [5] 3.45% | [6] 1.25%

COP(=O)(Cc1ccc(/C=C/C#N)o1)OC
inactive: [1] -12.2% | [2] -3.1% | [3] -38.8% | [4] -22.1% | [5] 18.2% | [6] -10.2%

CC(=O)O[C@H]1CC[C@]2(C)[C@H]3CC[C@]4(C)[C@@H](OC(C)=O)CC[C@H]4[C@@H]3[C@H](C=O)[C@]2(O)C1
inactive: [1] 7.9% | [2] 4.35% | [3] -8.6% | [4] 4.25% | [5] -0.75% | [6] 8.7%

C=COC(N)=O
inactive: [1] 0.8% | [2] -2.7% | [3] 5.05% | [4] -0.9% | [5] 0.05% | [6] -8.15%
